Results: PubChem BioAssay AID1117319 (Southern Research Institute, 2015)
Screen size: about 260,000 compounds; about 1,500 (0.58%) were called active. Not shown: some 5% with an inconclusive outcome.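 The calls were made as follows: active = inhibition above a set limit at one or more doses, reproduced on every date tested; inconclusive = results disagree between test dates, or hit never tested in dose response; inactive = the rest.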 The list is a sample of the results. Entries with a potency or affinity are not part of this list.

These compounds were tested against Virion infectivity factor (Human immunodeficiency virus type 1 group M subtype B (isolate BH10)) + Virion infectivity factor (Human immunodeficiency virus type 1 group M subtype B (isolate BRU/LAI)) + Virion infectivity factor (Human immunodeficiency virus type 1 group M subtype B (isolate PCV12)) + Virion infectivity factor (Human immunodeficiency virus type 1 group M subtype B (isolate HXB2)) + DNA dC->dU-editing enzyme APOBEC-3G (Homo sapiens) (UniProt P69720+P69721+P69722+P69723+Q9HC16) (assay: inhibitors of Vif binding to APOBEC3G peptide, primary screen, biochemical, TR-FRET, GST-Vif 1-94, biotin-A3G peptide, dose response retest (AID 1117319;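 also: Vif residues 1-94 fused to GST binding biotinylated APOBEC3G peptide 110-148; 0% = full assay without inhibitor and 100% = GST in place of GST-Vif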)). Conditions: stronger effect = higher value.

inhibition, inactive:
CC(/C=N/NC(=O)Cc1cccs1)=C\c1ccco1 12.2%
C/C(=N\NC(=O)Cc1cccn1C)c1ccco1 20.2%
CC(=O)Nc1ccc2c(c1)nc(C)n2-c1ccccc1 -9.18%
O=C1CC(c2ccc(O)cc2)Oc2cc(O)cc(O)c21 (stereo unspecified) 10.3%
O=C1C[C@@H](c2ccc(O)cc2)Oc2cc(O)cc(O)c21 2.93%
Cc1n[nH]c(C)c1S(=O)(=O)N(C)Cc1ccco1 0%
CCC(=O)c1ccc(OCC(=O)OCC(=O)N2c3ccccc3NC(=O)C2(C)C)cc1 0.69%
Cc1noc(C)c1COc1ccc(C(=O)OCC(=O)N2CC(=O)Nc3ccccc32)cc1 2.4%
CS(=O)(=O)N(CC(=O)N1CCCCCC1)c1ccc2c(c1)OCCO2 0.11%
CCC(=O)Nc1nc2ccc([N+](=O)[O-])cc2s1 1.71%
COc1ccc(OC)c(NC(=O)NCc2cccnc2)c1 -1.39%
COc1ccc(C)cc1NC(=O)NCc1ccc(F)cc1 7.92%
O=C(CCNC(=O)c1ccc(Cl)cc1)NCc1ccccc1Cl -1.5%
COc1cccc(-c2c3c([nH]c(=O)c2C#N)CCc2cc(OC)ccc2-3)c1 -2.14%
CCCCN1CC(COCc2ccccc2)Oc2cc(Br)ccc2S1(=O)=O (stereo unspecified) -3.27%
CCC(C(=O)OCC(=O)Nc1ccc(C(N)=O)cc1)c1ccccc1 (stereo unspecified) -11.4%
CCC(C(=O)OCC(=O)Nc1ccc(F)cc1)c1ccccc1 (stereo unspecified) 11.7%
CCSc1nnc(NC(=O)[C@@H](NC(=O)c2ccccc2F)C(C)C)s1 -8.51%
Cc1c(Cl)ccc2c1NC(=O)[C@]21[C@@H]2C(=O)N(Cc3ccccc3)C(=O)[C@@H]2[C@@H]2CCCN21 2.38%
Cc1cc(Cl)c2c(c1)[C@]1(C(=O)N2)[C@@H]2C(=O)N(Cc3ccccc3)C(=O)[C@@H]2[C@@H]2CCCN21 28.3%
O=C(Cc1n[nH]c(=O)c2ccccc12)OCC(=O)c1ccc(F)c(F)c1 -13.4%
Cc1cc(NC(=O)Nc2ccc(F)cc2F)n(C)n1 -0.16%
C#CCN(C[C@H]1[C@H](OC(=O)Nc2c(C)noc2C)[C@H](OC(=O)Nc2c(C)noc2C)C[C@@H](C(=O)OC)[C@H]1C(=O)OC)S(=O)(=O)c1ccc(C)cc1 1.23%
COc1ccccc1C(=O)N(CCN(C)C)c1nc2cc(C)cc(C)c2s1 -1.26%
Cc1c(Cl)cnc(NC(=O)COC(=O)/C=C/c2ccco2)c1Cl 19.7%
Cc1nc(NC(=O)COC(=O)/C=C/c2ccco2)c(Cl)cc1Cl 20.2%
